Test results reported in PubChem BioAssay (Tox21).
Inconclusive results are not listed. A number with no mark means an inactive call. Activity calls are given as the source filed them. The call rests on the fitted dose curve; in most records, active means well fitted cell-killing curve with a large enough effect in the repeat runs; inconclusive means weak or mixed curves, or effect the other way; inactive means flat fitted curve, though single readings scatter.

Assay: qHTS RealTime-Glo MT Cell Viability Assay in HEK293 cells - 0 hour (AID 1224880); further: nearly all actives have a fitted effect of over 45% in size; on activity change, negative = cytotoxicity: top concentration of the series differs between compounds
Conditions: RealTime-Glo luminescence; series mostly up to 76.8 µM; activity change, negative = cytotoxicity: at the top concentration
Excerpt: U.S. Tox21 Program National Center for Advancing Translational Sciences [NCATS] NIH Chemical Genomics Center [NCGC] U.S. Environmental Protection Agency [EPA] National Institutes of Environmental Health Sciences [NIEHS] National Toxicology Program [NTP] U.S. Food and Drug Administration [FDA] Tox21 Assay Overview: Measure of cell viability is critical in the cell-base assay. Analysis of cell viability is necessary for the characterization of cell responses to cytotoxic drugs and environmental stress. A RealTime-Glo MT Cell Viability Assay to monitor cell viability in real time of continues cell culture during 40 hours of compound treatment was used to screen Tox21 10K library compounds in Hek293 cells. The RealTime-Glo MT Cell Viability Assay is a nonlytic, homogeneous, bioluminescent method to measure cell viability in real time using a simple, plate-based method. The assay involves adding NanoLuc luciferase and a cell-permeant prosubstrate to cells in culture. Viable cells reduce the proprietary prosubstrate to generate a substrate for NanoLuc luciferase. This substrate diffuses from cells into the surrounding culture medium, where it is rapidly used by the NanoLuc Enzyme to produce a luminescent signal. The signal correlates with the number of viable cells, making the assay well suited for cytotoxicity studies.
Tox21 Assay Protocol Summary: The mixture of Hek293 cell suspension and reagents were dispensed at 600cells/6 ul/well in 1536-well tissue culture treated black solid bottom plates using a Multidrop dispenser. After the assay plates were incubated at a 37 C/5% CO2 incubator for 5 hours, 23 nL of compounds dissolved in DMSO, positive and negative controls was transferred to the assay plate by a pintool work station. The plates were incubated at 37 C for 40 hours. The luminescence intensity were measured at 0h, 8h, 16h, 24h, 32h and 40h time points using ViewLux plate reader during compound treatment.
On the % scale 0 is the no-effect control and ±100 the full control effect; potency means the concentration at half of the fitted maximal effect.

| Structure (SMILES) | activity change, negative = cytotoxicity | Potency |
| --- | --- | --- |
| CCO[C@H](Cc1ccc(OCCc2ccc(OS(C)(=O)=O)cc2)cc1)C(=O)O | 5.54% [at 35.3 µM] |  |
| COc1ccnc(CS(=O)c2nc3ccc(OC(F)F)cc3[nH]2)c1OC (stereo not given) | -1.08% [at 35.3 µM] |  |
| CCO[Si](CCCCl)(OCC)OCC | 5.31% |  |
| CC(CC=O)c1ccccc1 (stereo not given) | -5.03% |  |
| CNCCCN1c2ccccc2CCc2ccccc21 | 16.2% [at 35.3 µM] |  |
| O=C(Cl)c1cc(C(=O)Cl)cc(C(=O)Cl)c1 | -3.71% |  |
| CCCCC(CC)COC(=O)COc1ccc(Cl)cc1Cl (stereo not given) | -1.11% |  |
| C#C[C@]1(O)CC[C@H]2[C@@H]3CCc4cc(OC5CCCC5)ccc4[C@H]3CC[C@@]21C | -0.305% [at 35.3 µM] |  |
| CCCCC(=O)OCC(=O)[C@H]1[C@H](C)C[C@H]2[C@@H]3C[C@H](F)C4=CC(=O)C=C[C@]4(C)[C@@]3(F)[C@@H](O)C[C@@]21C |  | 4.77 µM (active) |
| O=C(Nc1ccc(S(=O)(=O)N2CCOCC2)cc1)c1cc(Cl)ccc1NS(=O)(=O)c1ccc(Cl)s1 |  | 10.7 µM (active) |
| Cc1[nH]c(C)c(Cl)c(=O)c1Cl | 7.46% [at 15.8 µM] |  |
| CC(=O)[O][Al] | 13.6% |  |
| CCCCC1=NC2(CCCC2)C(=O)N1Cc1ccc(-c2ccccc2-c2nn[nH]n2)cc1 | -15.4% [at 35.3 µM] |  |
| COc1cc2nc(N3CCN(C(=O)C4COc5ccccc5O4)CC3)nc(N)c2cc1OC (stereo not given) |  | 19 µM (active) |
| O=C(O)c1nc(Cl)c(Cl)c(Cl)c1Cl | -4.48% |  |
| C[N+]1(CC2COC(c3ccccc3)(C3CCCCC3)O2)CCCCC1 (stereo not given) | 11.2% [at 35.3 µM] |  |
| O=C(OCCCCCCOC(=O)c1ccccc1)c1ccccc1 | 9.47% |  |
| C1CCCNCCC1 | -1.23% |  |
| S=C([S-])NCCNC(=S)[S-].[Mn+2] | 11.2% |  |
| Nc1ccc([N+](=O)[O-])c(C(F)(F)F)c1 | 2.29% [at 35.3 µM] |  |

| Structure (SMILES) | activity change, negative = cytotoxicity | Potency |
| --- | --- | --- |
| CC(=O)c1ccc2c(c1)N(CCCN1CCC(CCO)CC1)c1ccccc1S2 | 10.3% [at 35.3 µM] |  |
| Nc1cc(C(=O)O)c(O)c(S(=O)(=O)O)c1 | 8.36% |  |
| C[C@@H]1C[C@H]2[C@@H]3CCC4=CC(=O)C=C[C@]4(C)[C@@]3(F)[C@@H](O)C[C@]2(C)[C@@]1(O)C(=O)COC(=O)c1ccncc1 |  | 3.01 µM (active) |
| CC1OC(=O)C(C)OC1=O (stereo not given) | -4.61% |  |
| CN(C)CCN(Cc1ccc(Cl)cc1)c1ccccn1 | 14.7% [at 35.3 µM] |  |
| CCc1cc(C2=C(C(=O)O)N(c3ccccc3C(F)(F)F)S(=O)(=O)c3ccccc32)cc2c1OCO2 |  | 43.1 µM (active) |
| C=C(C)C(=O)OCC | 1.7% |  |
| O=C(O)CC(=O)C(=O)O | 2.9% |  |
| C/C=C/C(=O)CC | 9.44% [at 15.8 µM] |  |
| O=C(O)C1(C(=O)Nc2ccc(Cl)cc2Cl)CC1 | -19.9% |  |
| CCOc1ccc(N)c([N+](=O)[O-])c1 | -16.2% |  |
| CCCCCCCC#N | -7.56% |  |
| COC(C)(C)CCO | 4.24% |  |
| O=S(=O)(Oc1ccc(Cl)cc1)c1ccccc1 | -2.71% |  |
| COc1cc(Cl)c(OC)cc1N | -1.9% |  |
| COc1ccc(S(=O)(=O)N2C(=O)[C@@](c3ccccc3OC)(N3C[C@H](O)C[C@H]3C(=O)N(C)C)c3cc(Cl)ccc32)c(OC)c1 | 0.786% |  |
| O=C(OCCc1ccccc1)c1ccccc1 | 6.12% |  |
| COc1ccc(C)cc1[N+](=O)[O-] | 2.4% |  |
| CCCCCCCCO[C@@H]1O[C@H](CO)[C@@H](O)[C@H](O)[C@H]1O | 11.5% |  |
| CCOC(=O)C(O)c1ccccc1 (stereo not given) | 11.3% [at 35.3 µM] |  |
